Test results from PubChem BioAssay AID1159580 (chemical genetic matrix, 2015).
Values joined by “and” are separate entries in the source; they are usually repeats but may differ in a detail not shown here. Equal entries are not always repeated. In all, about 5,500 compounds went through this assay and about 2,000 (36%) were called active. Another 18% or so got no clear call; they are omitted. Cut-off read from the data, not from the text of the source: active = normalized growth mostly below about 0.91 (no sharp cut-off); inconclusive = no clear call, values can overlap the other calls; inactive = mostly above about 0.92. This is one part of the list.

Assay: chemical genetic growth profiling, strain panel (AID 1159580);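 note: tested at 20 µM; growth read once vehicle control cultures reached saturation at 30 °C; 1 = growth at the plate median or of vehicle wells; lower values mean less growth of the strain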
Settings: S. cerevisiae deletion strains, growth OD

Measured: normalized growth

Oc1c(Cl)cc(Cl)c(Cl)c1Cc1c(O)c(Cl)cc(Cl)c1Cl
active: locus YAL021C, strain ccr4, hits give low values 0.0649 | locus YAL026C, strain drs2, hits give low values 0.0639 | locus YAL030W, strain snc1, hits give low values 0.0572 | locus YBL061C, strain skt5, hits give low values 0.0628 | locus YBR009C, strain hhf1, hits give low values 0.0575 | locus YBR021W, strain FUR4, hits give low values 0.0863 | locus YBR023C, strain chs3, hits give low values 0.0623 | locus YBR171W, strain sec66, hits give low values 0.0838 | locus YBR229C, strain ROT2, hits give low values 0.0457 | locus YBR231C, strain swc5, hits give low values 0.0612 | locus YBR279W, strain paf1, hits give low values 0.0633 | locus YCL011C, strain gbp2, hits give low values 0.0558 | locus YCL016C, strain dcc1, hits give low values 0.0684 | locus YCL029C, strain bik1, hits give low values 0.0602 | locus YCL061C, strain MRC1, hits give low values 0.064 | locus YCL069W, strain vba3, hits give low values 0.0605 | locus YCR088W, strain abp1, hits give low values 0.0632 | locus YDL005C, strain med2, hits give low values 0.0765 | locus YDL035C, strain GPR1, hits give low values 0.0447 | locus YDL040C, strain nat1, hits give low values 0.0596 | locus YDL074C, strain BRE1, hits give low values 0.0681 | locus YDL101C, strain DUN1, hits give low values 0.0525 | locus YDL185W, strain tfp1, hits give low values 0.0761 | locus YDL192W, strain arf1, hits give low values 0.0596 | locus YDR001C, strain nth1, hits give low values 0.0623 | locus YDR069C, strain doa4, hits give low values 0.0643 | locus YDR101C, strain arx1, hits give low values 0.0573 | locus YDR137W, strain rgp1, hits give low values 0.108 | locus YDR159W, strain sac3, hits give low values 0.111 | locus YDR162C, strain NBP2, hits give low values 0.0454 | locus YDR195W, strain ref2 0.126 | locus YDR297W, strain sur2, hits give low values 0.0566 | locus YDR318W, strain mcm21, hits give low values 0.0637 | locus YDR334W, strain swr1, hits give low values 0.0669 | locus YDR335W, strain msn5, hits give low values 0.061 | locus YDR388W, hits give low values 0.0571 | locus YDR392W, strain spt3, hits give low values 0.0734 | locus YDR502C, strain sam2, hits give low values 0.0651 | locus YEL003W, strain gim4, hits give low values 0.0558 | locus YEL037C, strain rad23, hits give low values 0.0567 | locus YEL061C, strain CIN8 (second series), hits give low values 0.0634 | locus YEL061C, strain CIN8, hits give low values 0.0485 | locus YER015W, strain faa2, hits give low values 0.065 | locus YER016W, strain bim1, hits give low values 0.0638 | locus YER110C, hits give low values 0.0729 | locus YER111C, strain swi4, hits give low values 0.0725 | locus YER155C, strain BEM2 (second series), hits give low values 0.0878 | locus YER155C, strain BEM2, hits give low values 0.0604 | locus YER167W, strain BCK2, hits give low values 0.0476 | locus YFR010W, strain ubp6, hits give low values 0.0712 | locus YGL078C, strain dbp3, hits give low values 0.108 | locus YGL086W, strain mad1, hits give low values 0.0548 | locus YGL167C, strain pmr1, hits give low values 0.0813 | locus YGL173C, strain kem1, hits give low values 0.0685 | locus YGL227W, strain vid30, hits give low values 0.0622 | locus YGL240W, strain doc1, hits give low values 0.0737 | locus YGL248W, strain PDE1, hits give low values 0.0447 | locus YGL253W, strain hxk2, hits give low values 0.0537 | locus YGR135W, strain pre9, hits give low values 0.0633 | locus YGR252W, strain gcn5, hits give low values 0.179 | locus YHR013C, strain ard1, hits give low values 0.108 | locus YHR027C, strain rpn1, hits give low values 0.0624 | locus YHR030C, strain SLT2, hits give low values 0.0509 and 0.0952 | locus YHR079C, strain IRE1 (second series), hits give low values 0.0571 | locus YHR079C, strain IRE1, hits give low values 0.137 | locus YHR094C, strain hxt1, hits give low values 0.0585 | locus YHR129C, strain ARP1, hits give low values 0.0547 | locus YHR142W, strain chs7, hits give low values 0.0728 | locus YHR200W, strain rpn10, hits give low values 0.0603 | locus YIL066C, strain RNR3, hits give low values 0.0457 | locus YIL073C, strain SPO22, hits give low values 0.0959 | locus YIL125W, strain kgd1, hits give low values 0.0781 | locus YIR030C, strain dcg1, hits give low values 0.0579 | locus YJL092W, strain hpr5, hits give low values 0.0606 | locus YJL095W, strain BCK1 (second series), hits give low values 0.0579 | locus YJL095W, strain BCK1, hits give low values 0.0575 and 0.0959 | locus YJL115W, strain asf1, hits give low values 0.0753 | locus YJL129C, strain trk1, hits give low values 0.0909 | locus YJL134W, strain LCB3, hits give low values 0.0469 | locus YJL154C, strain vps35, hits give low values 0.0611 | locus YJL164C, strain tpk1, hits give low values 0.0591 | locus YJL166W, strain qcr8, hits give low values 0.0615 | locus YJL168C, strain set2, hits give low values 0.0584 | locus YJL187C, strain SWE1 (second series), hits give low values 0.0437 | locus YJR043C, strain POL32, hits give low values 0.0543 | locus YJR066W, strain TOR1, hits give low values 0.0109 | locus YKL009W, strain mrt4, hits give low values 0.13 | locus YKL068W, hits give low values 0.0876 | locus YKL085W, strain MDH1 (second series), hits give low values 0.0638 | locus YKL085W, strain MDH1, hits give low values 0.0638 | locus YKL160W, strain elf1, hits give low values 0.0626 | locus YKL190W, strain CNB1, hits give low values 0.0457 | locus YKR001C, strain vps1, hits give low values 0.064 | locus YKR026C, strain gcn3, hits give low values 0.063 | locus YKR091W, strain srl3, hits give low values 0.058 | locus YLL001W, strain dnm1, hits give low values 0.0618 | locus YLL026W, hits give low values 0.0568 | locus YLL041C, strain sdh2, hits give low values 0.0572 | locus YLR027C, strain aat2, hits give low values 0.0557 | locus YLR039C, strain RIC1, hits give low values 0.101 | locus YLR058C, strain SHM2, hits give low values 0.0462 | locus YLR102C, strain apc9, hits give low values 0.0599 | locus YLR113W, strain HOG1, hits give low values 0.119 | locus YLR221C, strain rsa3, hits give low values 0.064 | locus YLR258W, strain gsy2, hits give low values 0.0646 | locus YLR262C, strain YPT6 (second series), hits give low values 0.0785 | locus YLR262C, strain YPT6, hits give low values 0.114 | locus YLR268W, strain sec22, hits give low values 0.0689 | locus YLR320W, strain mms22, hits give low values 0.0782 | locus YLR330W, strain CHS5, hits give low values 0.0515 | locus YLR342W, strain FKS1 (second series), hits give low values 0.0549 | locus YLR342W, strain FKS1, hits give low values 0.0674 | locus YLR357W, strain rsc2, hits give low values 0.132 | locus YLR370C, strain arc18, hits give low values 0.0635 | locus YLR371W, strain rom2, hits give low values 0.0617 | locus YLR384C, strain iki3, hits give low values 0.0627 | locus YLR418C, strain cdc73, hits give low values 0.102 | locus YML016C, strain PPZ1, hits give low values 0.0443 | locus YML032C, strain rad52, hits give low values 0.0719 | locus YML120C, strain ndi1, hits give low values 0.0723 | locus YML124C, strain tub3, hits give low values 0.0588 | locus YMR058W, strain fet3, hits give low values 0.06 | locus YMR078C, strain ctf18, hits give low values 0.0715 | locus YMR125W, strain sto1, hits give low values 0.0705 | locus YMR129W, hits give low values 0.0593 | locus YMR205C, strain PFK2, hits give low values 0.0865 | locus YMR223W, strain ubp8, hits give low values 0.064 | locus YMR231W, strain pep5, hits give low values 0.0739 | locus YMR307W, strain GAS1, hits give low values 0.095 | locus YNL067W, strain RPL9B, hits give low values 0.0449 | locus YNL071W, strain lat1, hits give low values 0.0618 | locus YNL183C, strain NPR1, hits give low values -0.000219 | locus YNL209W, strain ssb2, hits give low values 0.0615 | locus YNL233W, strain BNI4, hits give low values 0.0507 | locus YNL248C, strain rpa49, hits give low values 0.0739 | locus YNL250W, strain rad50, hits give low values 0.232 | locus YNL271C, strain bni1, hits give low values 0.0767 | locus YNL298W, strain CLA4, hits give low values 0.0832 | locus YNL307C, strain MCK1, hits give low values 0.0665 | locus YNL322C, strain KRE1 (second series), hits give low values 0.0815 | locus YNR049C, strain mso1, hits give low values 0.0574 | locus YNR052C, strain pop2, hits give low values 0.0618 | locus YOL147C, strain pex11, hits give low values 0.0569 | locus YOR001W, strain rrp6, hits give low values 0.0782 | locus YOR061W, strain CKA2, hits give low values 0.0448 | locus YOR069W, strain VPS5, hits give low values 0.0463 | locus YOR070C, strain gyp1, hits give low values 0.0582 | locus YOR080W, strain dia2, hits give low values 0.0666 | locus YOR083W, strain WHI5, hits give low values 0.065 | locus YOR106W, strain vam3, hits give low values 0.0665 | locus YOR136W, strain idh2, hits give low values 0.0719 | locus YOR144C, strain elg1, hits give low values 0.0552 | locus YOR184W, strain ser1, hits give low values 0.075 | locus YOR231W, strain MKK1, hits give low values 0.112 | locus YOR265W, strain rbl2, hits give low values 0.065 | locus YOR270C, strain vph1, hits give low values 0.0914 | locus YOR290C, strain snf2, hits give low values 0.0645 | locus YOR316C, strain cot1, hits give low values 0.0584 | locus YPL051W, strain arl3, hits give low values 0.0639 | locus YPL078C, strain atp4, hits give low values 0.0652 | locus YPL106C, strain sse1, hits give low values 0.1 | locus YPL240C, strain hsp82, hits give low values 0.0579 | locus YPL256C, strain CLN2, hits give low values 0.116 | locus YPR119W, strain clb2, hits give low values 0.0624 | locus YPR141C, strain kar3, hits give low values 0.0848 | locus YPR163C, strain tif3, hits give low values 0.0697 | locus YPR167C, strain met16, hits give low values 0.0631 | strain wtn01, hits give low values 0.0656
